Assay results published in PubChem BioAssay (Tox21).
A number with no mark means an inactive call. Records with an inconclusive call do not appear. The source made the active and inactive calls. Calls come from the whole dose curve; as a rule, active = well fitted curve in the direction sought with a large enough effect in the repeat runs; inconclusive = weak or mixed curves; inactive = no such curve, though single readings can be large; an effect the other way counts as inactive or inconclusive.

assay: qHTS RealTime-Glo MT Cell Viability Assay in HepG2 cells - 24 hour (AID 1224867); conditions: RealTime-Glo luminescence; series mostly up to 76.8 µM; activity change, negative = cytotoxicity: at the top concentration; note: potency is the fitted concentration of half-maximal effect
How it was run: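 Cells + NanoLuc/prosubstrate dispensed (600 cells/well) → 5 h at 37 C/5% CO2 → compounds in DMSO transferred → 40 h incubation at 37 C, luminescence read at 0, 8, 16, 24, 32, 40 h.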
% is set by controls: 0 for no effect and ±100 for the full control effect.
Note: nearly all actives have a fitted effect of over 50% in size.

| Compound | Potency | activity change, negative = cytotoxicity |
| --- | --- | --- |
| CCN(CC)C(=O)c1cc(S(=O)(=O)Cc2ccccc2)c(N2CCC(c3ccccc3)CC2)cc1N(CC)CCN(C)C | 17.2 µM (active) | – |
| Clc1nnc(Cl)c2ccccc12 | – | 2.72% |
| O=[N+]([O-])c1cccc(C(F)(F)F)c1 | – | 1.2% |
| CC(C)(C)NSc1nc2ccccc2s1 | – | -0.802% |
| CC(C)(c1cc(Br)c(OCC(Br)CBr)c(Br)c1)c1cc(Br)c(OCC(Br)CBr)c(Br)c1 (stereo unspecified) | – | -11.7% [at 35.3 µM] |
| CCC(CC)(CC(=O)Nc1cccc(/C=C/c2nc(C3CCC3)cs2)c1)C(=O)O | – | -3.63% [at 35.3 µM] |
| O=C1CCCCCCCCCCCCCCCO1 | – | -0.264% |
| O=C1C(c2[nH]c3ccc(S(=O)(=O)O)cc3c2O)=Nc2ccc(S(=O)(=O)O)cc21 | – | 0.319% |
| c1ccc(SSc2ccccc2)cc1 | – | 0.771% |
| S=C([S-])NCCNC(=S)[S-].S=C([S-])NCCNC(=S)[S-].[Mn+2].[Zn+2] | – | -20.3% [at 35.3 µM] |
| O=C(O)Cc1ccccc1Nc1c(Cl)cccc1Cl | inactive | – |
| Nc1ccc(NCCO)c([N+](=O)[O-])c1 | – | -9.42% |
| CC(CO)Oc1ccccc1 (stereo unspecified) | – | 2.5% |
| O=C(/C=C/c1ccc(O)c(O)c1)O[C@@H](C(=O)O)[C@@H](OC(=O)/C=C/c1ccc(O)c(O)c1)C(=O)O | – | 1.07% |
| C#Cc1ccc(-c2ccccc2F)cc1 | – | 0.699% [at 35.3 µM] |
| CCC(COC(=O)CCS)(COC(=O)CCS)COC(=O)CCS | – | 6.71% |
| NC(=S)NC(N)=S | – | 2.11% |
| CCCCCCC1CCCC(=O)O1 (stereo unspecified) | – | -0.338% |
| [Cl][Pt-2]([Cl])([Cl])[Cl] | – | -2.15% |
| C=Cc1ccccc1C=C | – | 0.764% [at 200 µM] |
| CC(C)CCOC(=O)/C=C/c1ccccc1 | – | 0.713% |
| CCc1ccc(Br)cc1 | – | -4.28% |
| C[C@H]1NCc2cc(-c3ccc4c(=O)c(C(=O)O)cn(C5CC5)c4c3OC(F)F)ccc21 | – | -15.8% [at 15.8 µM] |
| CC1=CCC(=C(C)C)CC1 | – | -2.9% |
| Cc1c(C)c2c(c(C)c1OC(=O)c1cccnc1)CC[C@@](C)(CCC[C@H](C)CCC[C@H](C)CCCC(C)C)O2 | – | 3.27% [at 35.3 µM] |
| Cc1cccc(C(=O)O)c1O | – | 1.78% [at 35.3 µM] |
| CCCNCCC | – | -0.0397% |
| Cc1cccc2cccnc12 | – | -0.0783% |
| CCC(C)[O-].CCC(C)[O-].CCOC(=O)/C=C(/C)[O-].[Al+3] | – | -3.39% |
| Cc1ccc(C(C)C)cc2c(C)ccc1-2 | – | -0.443% [at 35.3 µM] |

assay: qHTS RealTime-Glo MT Cell Viability Assay in HEK293 cells - 32 hour (AID 1224868); conditions: RealTime-Glo luminescence; series mostly up to 76.8 µM; activity change, negative = cytotoxic: at the top concentration; note: potency is the fitted concentration of half-maximal effect; for activity change, negative = cytotoxic: top concentration of the series differs between compounds
How it was run: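 Tox21 10K qHTS, HEK293, 600 cells/well, RealTime-Glo reagent co-dispensed with cells; 5 h preincubation, compound by pintool, 37 C, luminescence at 0–40 h.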

| Compound | Potency | activity change, negative = cytotoxic |
| --- | --- | --- |
| CCN(CC)C(=O)c1cc(S(=O)(=O)Cc2ccccc2)c(N2CCC(c3ccccc3)CC2)cc1N(CC)CCN(C)C | 8.61 µM (active) | – |
| Clc1nnc(Cl)c2ccccc12 | – | -1.69% |
| O=[N+]([O-])c1cccc(C(F)(F)F)c1 | – | 8.39% |
| CC(C)(C)NSc1nc2ccccc2s1 | – | 7.4% |
| CC(C)(c1cc(Br)c(OCC(Br)CBr)c(Br)c1)c1cc(Br)c(OCC(Br)CBr)c(Br)c1 (stereo unspecified) | – | 2.44% [at 35.3 µM] |
| CCC(CC)(CC(=O)Nc1cccc(/C=C/c2nc(C3CCC3)cs2)c1)C(=O)O | – | -15.5% [at 35.3 µM] |
| CCOC(=O)NNc1ccc(N(CC)CC(C)O)nn1 (stereo unspecified) | – | 11.9% [at 35.3 µM] |
| O=C1CCCCCCCCCCCCCCCO1 | – | 7.22% |
| COCCOc1cc2cc(C(=O)NC3CCN(C(C)C)CC3)n(CC(=O)Nc3ccc(Cl)cn3)c2cn1 | – | -29.2% |
| O=C1C(c2[nH]c3ccc(S(=O)(=O)O)cc3c2O)=Nc2ccc(S(=O)(=O)O)cc21 | – | 6% |
| c1ccc(SSc2ccccc2)cc1 | – | -13.2% |
| O=C(O)Cc1ccccc1Nc1c(Cl)cccc1Cl | inactive | – |
| COc1cc(S(=O)(=O)O)c(C)cc1N=Nc1c(O)ccc2cc(S(=O)(=O)O)ccc12 | – | -8.96% |
| Nc1ccc(NCCO)c([N+](=O)[O-])c1 | – | 6.66% |
| CC(CO)Oc1ccccc1 (stereo unspecified) | – | -11% |
| O=C(/C=C/c1ccc(O)c(O)c1)O[C@@H](C(=O)O)[C@@H](OC(=O)/C=C/c1ccc(O)c(O)c1)C(=O)O | – | 1.96% |
| C#Cc1ccc(-c2ccccc2F)cc1 | – | 3.73% [at 35.3 µM] |

| Compound | Potency | activity change, negative = cytotoxic |
| --- | --- | --- |
| CCC(COC(=O)CCS)(COC(=O)CCS)COC(=O)CCS | – | -9.28% |
| Cl[Si](Cl)(c1ccccc1)c1ccccc1 | – | -3.09% |
| NC(=S)NC(N)=S | – | 6.09% |
| CCCCCCC1CCCC(=O)O1 (stereo unspecified) | – | 0.903% |
| C=Cc1ccccc1C=C | – | 17.6% [at 200 µM] |
| C=C(C)C(=O)OCCCCCCCCCC | – | 13.6% |
| CC(C)CCOC(=O)/C=C/c1ccccc1 | – | -4.12% |
| CCc1ccc(Br)cc1 | – | 4.39% |
| C[C@H]1NCc2cc(-c3ccc4c(=O)c(C(=O)O)cn(C5CC5)c4c3OC(F)F)ccc21 | – | -6.15% [at 15.8 µM] |
| CC1=CCC(=C(C)C)CC1 | – | 0.164% |
| Cc1c(C)c2c(c(C)c1OC(=O)c1cccnc1)CC[C@@](C)(CCC[C@H](C)CCC[C@H](C)CCCC(C)C)O2 | – | -0.652% [at 35.3 µM] |
| Cc1cccc(C(=O)O)c1O | – | -2.63% [at 35.3 µM] |
| CCCNCCC | – | -8.48% |
| Cc1cccc2cccnc12 | – | 9.88% |
| Nc1nc2c(ncn2COCCO)c(=O)[nH]1 | – | 6.46% [at 35.3 µM] |
| CCC(C)[O-].CCC(C)[O-].CCOC(=O)/C=C(/C)[O-].[Al+3] | – | 5.12% |
| Cc1ccc(C(C)C)cc2c(C)ccc1-2 | – | -4.18% [at 35.3 µM] |

assay: A CellTox Green Cytotoxicity Assay to monitor cytotoxicity in HEK293 cells - 0 hour (AID 1224869); conditions: CellTox Green fluorescence; series mostly up to 76.8 µM; cytotoxicity: at the top concentration
How it was run: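 Dead-cell fluorescence measured kinetically: asymmetric cyanine dye, HEK293, 600 cells/well, 5 h settle, 23 nL cpd/DMSO, 37 C, reads 0–40 h every 8 h.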

| Compound | cytotoxicity | Potency |
| --- | --- | --- |
| CCN(CC)C(=O)c1cc(S(=O)(=O)Cc2ccccc2)c(N2CCC(c3ccccc3)CC2)cc1N(CC)CCN(C)C | 1.44% [at 35.3 µM] | – |
| Clc1nnc(Cl)c2ccccc12 | 9.08% | – |
| O=[N+]([O-])c1cccc(C(F)(F)F)c1 | -4.77% | – |
| CC(C)(c1cc(Br)c(OCC(Br)CBr)c(Br)c1)c1cc(Br)c(OCC(Br)CBr)c(Br)c1 (stereo unspecified) | 1.82% [at 35.3 µM] | – |
| CCC(CC)(CC(=O)Nc1cccc(/C=C/c2nc(C3CCC3)cs2)c1)C(=O)O | -0.194% [at 35.3 µM] | – |
| COc1cc(/C=C/c2ccccc2)oc(=O)c1 | 0.383% | – |
| COCCOc1cc2cc(C(=O)NC3CCN(C(C)C)CC3)n(CC(=O)Nc3ccc(Cl)cn3)c2cn1 | -3.89% | – |
| O=C1C(c2[nH]c3ccc(S(=O)(=O)O)cc3c2O)=Nc2ccc(S(=O)(=O)O)cc21 | -5.64% | – |
| c1ccc(SSc2ccccc2)cc1 | 0.912% | – |
| S=C([S-])NCCNC(=S)[S-].S=C([S-])NCCNC(=S)[S-].[Mn+2].[Zn+2] | -7.01% [at 35.3 µM] | – |
| O=C(O)Cc1ccccc1Nc1c(Cl)cccc1Cl | – | inactive |
| COc1cc(S(=O)(=O)O)c(C)cc1N=Nc1c(O)ccc2cc(S(=O)(=O)O)ccc12 | -14.8% | – |
| Nc1ccc(NCCO)c([N+](=O)[O-])c1 | -6.03% | – |
| CC(CO)Oc1ccccc1 (stereo unspecified) | -0.75% | – |
| O=C(/C=C/c1ccc(O)c(O)c1)O[C@@H](C(=O)O)[C@@H](OC(=O)/C=C/c1ccc(O)c(O)c1)C(=O)O | -6.68% | – |
| C#Cc1ccc(-c2ccccc2F)cc1 | -6.05% [at 35.3 µM] | – |

| Compound | cytotoxicity | Potency |
| --- | --- | --- |
| CCC(COC(=O)CCS)(COC(=O)CCS)COC(=O)CCS | 0.237% | – |
| NC(=S)NC(N)=S | -4.68% | – |
| CCCCCCC1CCCC(=O)O1 (stereo unspecified) | 6.19% | – |
| [Cl][Pt-2]([Cl])([Cl])[Cl] | -5.87% | – |
| C=Cc1ccccc1C=C | -7.86% [at 200 µM] | – |
| C=C(C)C(=O)OCCCCCCCCCC | 0.705% | – |
| CCc1ccc(Br)cc1 | -0.0082% | – |
| C[C@H]1NCc2cc(-c3ccc4c(=O)c(C(=O)O)cn(C5CC5)c4c3OC(F)F)ccc21 | 0.0457% [at 15.8 µM] | – |
| CC1=CCC(=C(C)C)CC1 | -7.97% | – |
| Cc1c(C)c2c(c(C)c1OC(=O)c1cccnc1)CC[C@@](C)(CCC[C@H](C)CCC[C@H](C)CCCC(C)C)O2 | -6.72% [at 35.3 µM] | – |
| Cc1cccc(C(=O)O)c1O | 0.793% [at 35.3 µM] | – |
| CCCNCCC | -6.55% | – |
| Cc1cccc2cccnc12 | 0.131% | – |
| Nc1nc2c(ncn2COCCO)c(=O)[nH]1 | 1.17% [at 35.3 µM] | – |
| CCC(C)[O-].CCC(C)[O-].CCOC(=O)/C=C(/C)[O-].[Al+3] | 7.59% | – |
| Cc1ccc(C(C)C)cc2c(C)ccc1-2 | 0.172% [at 35.3 µM] | – |
